In the library only some 11% were active in any assay of this set; here they are far more common.
HP1b chromo inh: HTS for Inhibitors of HP1-beta Chromodomain Interactions with Methylated Histone Tails | Chromobox protein homolog 1 (Homo sapiens), P83916 | AlphaScreen HP1-beta / biotin-H3K9me3 peptide binding | Potency, µM (series often up to 114 µM), usual class: inhibitors | 0.56% of 390,000 active; further: nearly all actives have a fitted effect of over 70% in size
Target sequence (P83916 whole entry, looked up): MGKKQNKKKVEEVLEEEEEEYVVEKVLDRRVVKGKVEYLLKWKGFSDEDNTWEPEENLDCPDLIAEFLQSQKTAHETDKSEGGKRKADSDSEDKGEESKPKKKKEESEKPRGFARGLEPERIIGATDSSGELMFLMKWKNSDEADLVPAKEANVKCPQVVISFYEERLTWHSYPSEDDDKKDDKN
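HP1-beta protein (50 nM final) preincubated 30 min at room temperature with biotinylated H3(1-18)K9me3 peptide (50 nM) in PBS pH 7.4, 0.01% Tween-20, then compound added for 30 min. AlphaScreen streptavidin donor/nickel chelate acceptor beads (10 ug/mL final), 30 min dark, luminescence read.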
G9a block: qHTS Assay for Inhibitors of Histone Lysine Methyltransferase G9a | AID 504332, 2011 | G9a H3K9 monomethylation, AlphaScreen, 2 h | Histone-lysine N-methyltransferase EHMT2 (Homo sapiens), Q96KQ7 | 8.8% of 350,000 active | Potency, µM (top dose mostly 102 µM), most hits filed as inhibitors; further: nearly all actives have a fitted effect of over 75% in size
Target sequence (Q96KQ7 913-1193 limits assumed): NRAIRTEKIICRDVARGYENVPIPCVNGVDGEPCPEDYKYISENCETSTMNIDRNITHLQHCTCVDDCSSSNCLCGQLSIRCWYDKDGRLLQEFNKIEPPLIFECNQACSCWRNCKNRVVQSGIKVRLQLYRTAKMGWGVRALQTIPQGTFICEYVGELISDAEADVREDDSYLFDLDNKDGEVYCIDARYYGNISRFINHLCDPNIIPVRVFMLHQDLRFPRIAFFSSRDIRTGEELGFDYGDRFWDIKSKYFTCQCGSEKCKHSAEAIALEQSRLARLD
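Using a bead-based AlphaScreen, monomethylated H3K9 product from 2 h room-temperature reactions (G9a 20 nM, peptide 500 nM, SAM 20 uM) was detected with 0.5 ug/mL rabbit anti-H3K9me1 antibody.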
VDR inh: Inhibitors of the vitamin D receptor (VDR): qHTS. Potency, µM, most hits filed as inhibitors. Vitamin D3 receptor (Homo sapiens), P11473. VDR-SRC2-3 peptide fluorescence polarization, 2 h. 0.93% of 400,000 active
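After 23 nl compound addition and a short centrifugation, plates sat for 2 hours at ambient temperature; polarization of fluorescence then indicated loss of VDR binding to peptide SRC2-3.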
BAZ2B inh: qHTS Assay for Inhibitors of BAZ2B; Bromodomain adjacent to zinc finger domain protein 2B (Homo sapiens), Q9UIF8; AlphaScreen BAZ2B-H3K14Ac peptide displacement; Potency, µM (series often up to 114 µM), hits mostly inhibitors; 4.4% of 360,000 active; AID 504333, 2011; further: nearly all actives have a fitted effect of over 60% in size
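Complex of BAZ2B and biotin-H3K14Ac (50 nM apiece) forms over 30 min at RT, then faces library compounds up to 110 uM for another 30 min; AlphaScreen beads added, 20 min dark incubation, luminescence read.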
PLK1 PBD block: qHTS for Inhibitors of PLK1-PDB (polo-like kinase 1 - polo-box domain): Primary Screen. Plk1 PBD binding of FITC phosphopeptide, fluorescence polarization. Potency, µM, hits mostly inhibitors. 2.8% of 360,000 active. AID 720504, 2013; further: series mostly up to about 57 µM; nearly all actives have a fitted effect of over 65% in size
JMJD2A Tudor: qHTS Assay for Inhibitors of JMJD2A-Tudor Domain; AlphaScreen JMJD2A-Tudor / H3K4me3 peptide binding; Potency, µM (highest dose often 114 µM), actives largely listed as inhibitors; 4.4% of 390,000 active; AID 504339, 2011; further: nearly all actives have a fitted effect of over 50% in size
Numbers stand for hits; – = inactive; ? = inconclusive; · = no result given; [ ] = remark or other dose. The call rests on the fitted dose curve; in most records, active means well fitted curve in the direction sought with a large enough effect; inconclusive means small, poorly fitted or top-dose-only effect, or another doubt; inactive means no such curve, though single readings can be large; an effect the other way counts as inactive or inconclusive.

SMILES	HP1b chromo inh	G9a block	VDR inh	BAZ2B inh	PLK1 PBD block	JMJD2A Tudor
CC(=O)c1sc(Nc2ccccc2)nc1C	·	·	·	·	–	·
CCN1CCN(c2nc(NCCO)c3ccccc3n2)CC1	–	40µM	–	–	–	–
Cc1c(NC(=S)N/C(=N/S(=O)(=O)c2ccc(Cl)cc2)c2ccccc2)c(=O)n(-c2ccccc2)n1C	–	?	–	–	–	–
O=c1c(-c2ccc(F)c(F)c2)nc2cncnc2n1Cc1ccccc1	·	–[12.7 µM]	–	·	·	·
COc1ccc(C(c2nnnn2Cc2ccccc2)N2CCN(C(=O)c3ccco3)CC2)cc1 (stereo not given)	–	56µM	–	–	–	–[11.4 µM]
CCCn1c(=O)c2ccccc2n2c(=S)[nH]nc12	–	3.5µM	–	–	–	1.4µM
CCOC(=O)C(NC(=O)N(C)C)(Nc1sc(C)c(CC)c1C#N)C(F)(F)F (stereo not given)	–	8.9µM	–	–	–	–
Cc1cccc(N2CCN(C3(c4ccccc4)C(=O)c4ccccc4C3=O)CC2)c1C	–	?	–	–	·	?
C/C(=N\Nc1nncc2ccccc12)c1cccc(OC(F)F)c1	–	–	–	–	–	–
O=C(N/N=C/c1oc(O)c2ccccc12)c1ccccc1	–	11µM	–	–	–	–
O=C(c1ccccc1F)N1CCN(c2ccc([N+](=O)[O-])cc2-n2cccc2)CC1	–	·	–	22µM	–	?
CN1C(=O)C2(Oc3ccccc3C3CC(c4ccccc4)=NN32)c2ccccc21 (stereo not given)	–	?	–	–	–	?
COc1ccc2c(c1)CCc1cn[nH]c1-2	–	–	?	–	27µM	?
CNc1nc(N/N=C/c2ccc([N+](=O)[O-])cc2)nc(Nc2ccccc2)n1	?	–	?	?	27µM	?
COc1ccccc1C(=O)NCCC(=O)OCC(=O)Nc1ccc(S(N)(=O)=O)cc1	–	–[12.7 µM]	–	–	–	–
Cc1cc(C)c(C(=O)Nc2ccccc2)c(SCC(=O)Nc2ccc(Br)cc2C)n1	–	–	–	–	·	–
Cc1ccc(NC(=O)CC2SC3=NCCN3C2=O)cc1 (stereo not given)	–	7.08µM	–	–	–	–
COc1ccc(N2CCN(CC(O)COc3ccc(C(C)(C)C)cc3)CC2)cc1 (stereo not given)	–	?	–	?	·	79µM
CCC(C)c1ccccc1NC(=S)NC(=O)c1ccco1 (stereo not given)	–	·	–	–	–	–
Cc1ccc(NS(=O)(=O)c2ccc3nc(-c4ccccc4)[nH]c3c2)c(Cl)c1	–	–	–	–	·	–
COc1ccc(C(=O)CSc2nnc(CNC(=O)c3ccc(OC)c(OC)c3)n2C)cc1	–	–[12.7 µM]	–	–	–	45µM
C=CCN1C(=O)/C(=C/c2ccc(OC(C)=O)c(OCC)c2[N+](=O)[O-])SC1=S	15.8µM	6.31µM	–	11.2µM	–	25.1µM
COc1ccc(-c2cc(C(F)(F)F)n3nc(C(=O)Nc4cc(Cl)cc(Cl)c4)cc3n2)cc1	–	–	–	–	·	–
O=C(NC(Cc1ccccc1)C(=O)O)/C(=C\c1ccc(Cl)cc1)NC(=O)c1ccco1 (stereo not given)	–	79.4µM	–	–	–	–
C=CCOc1ccc(CN(C)CC(O)COc2ccc(CCC(C)=O)cc2)cc1 (stereo not given)	?	10µM	–	–	–	1µM
SMILES	HP1b chromo inh	G9a block	VDR inh	BAZ2B inh	PLK1 PBD block	JMJD2A Tudor
CC[N+]1=CN(c2ccccc2)C(C)=CC1(C)C	–	1.78µM	–	–	?	?
COC(=O)c1sc2nc3c(cc2c1N)CCCC3	–	–	–	–	–	–
CCc1nc(N2CCN(CC(=O)NCC3CCCO3)CC2)c(C#N)c2c1COC(C)(C)C2 (stereo not given)	–	·	–	50µM	–	–
CN1CCN(C2=Nc3c(Cl)cc(Cl)c4cccc2c34)CC1	?	?	–	28µM	?	50µM
Cn1nc(Oc2nc(N3CCOCC3)nc(N3CCOCC3)n2)ccc1=O	–	–	–	–	–	–
COc1ccc(NC(=O)CN(C)C(=O)c2cccnc2Sc2ccc(C)c(C)c2)cc1	–	–	–	–	–	–
CCOc1ccc(NC(=O)CN(C)Cc2ccc3c(c2)OCO3)cc1S(=O)(=O)N1CCCC1	–	–	–	–	–	–
COc1ccc(CC(=O)Nc2cc(Cl)ccc2N2CCCC2)cc1	–	45µM	–	–	–	–
O=C(C1CCCO1)N1CCN(S(=O)(=O)c2ccccc2)CC1 (stereo not given)	–	?	–	–	–	–
COc1cccc(N2CCN(C(=O)c3ccc(Cn4c(=O)[nH]c5cc(OC)c(OC)cc5c4=O)cc3)CC2)c1	–	–	–	–	·	?
Cn1sccc1=O	–	1.8µM	16µM	–	15µM	–
Cc1ncsc1CCC(=O)N1CCCC(Nc2ccc(F)c(F)c2)C1 (stereo not given)	–	–	–	–	–	–
Cc1csc(NC(=O)CSCC(=O)Nc2ccccc2)n1	–	–	–	–	?	?
CCOc1ccc(-c2nc(C#N)c(N3CCOCC3)o2)cc1	–	?	–	?	–	?
Cc1ccc(NC(=S)N2CCC(NC(=O)c3ccc(C)cc3)CC2)cc1	–	79µM	–	–	–	–
CN(C)c1ccc(C=c2c3ccccc3n3c2c2c([n+]3C)CCCC2)cc1	?	·	–	·	–	28µM
CCc1nnc(NS(=O)(=O)c2ccc(NC(=O)OC)cc2)s1	–	17.8µM	–	–	–	–
CCN(CC)C(=O)Cc1cc(C(=O)O)c2ccccc2n1	–	–	–	–	–	–
CN(C/C=C/c1ccccc1[N+](=O)[O-])Cc1ccccc1	?	–[0.501 µM]	–	56µM	–	28µM
CCC(C)CNC(=O)c1[nH]c(C(F)(F)F)nc1-c1ccccc1 (stereo not given)	·	·	·	·	–	·
NC(=O)Nc1ccc(Nc2ccccc2)cc1	–	56µM	–	?	–	–
COc1cccc(NC(=O)C(Cc2ccccc2)NS(=O)(=O)c2ccc3c(c2)oc(=O)n3C)c1 (stereo not given)	–	–	–	–	·	–

Assay outcomes (PubChem)
